Experimental data as given in PubChem BioAssay AID1159580 (chemical genetic matrix, 2015).
Out of some 5,500 compounds screened, about 2,000 (36%) were called active. Roughly 18% stayed inconclusive and do not appear here. Cut-off read from the data, not from the text of the source: active = normalized growth mostly below about 0.91 (no sharp cut-off); inconclusive = no clear call, values can overlap the other calls; inactive = mostly above about 0.92. The list shows a part of the results.

Assay: chemical genetic growth profiling, strain panel (AID 1159580);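 note: tested at 20 µM; growth read once vehicle control cultures reached saturation at 30 °C; 1 = growth at the plate median or of vehicle wells; lower values mean less growth of the strain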
Details: S. cerevisiae deletion strains, growth OD

Measured: normalized growth

CNC(=O)O/N=C\C(C)(C)SC
inactive: locus YAL013W, strain DEP1, stronger effect = lower value 1.01 | locus YAL021C, strain ccr4, stronger effect = lower value 0.997 | locus YAL026C, strain drs2, stronger effect = lower value 1 | locus YAL030W, strain snc1, stronger effect = lower value 1 | locus YBL061C, strain skt5, stronger effect = lower value 1.01 | locus YBR009C, strain hhf1, stronger effect = lower value 0.988 | locus YBR021W, strain FUR4, stronger effect = lower value 1.03 | locus YBR023C, strain chs3, stronger effect = lower value 1 | locus YBR171W, strain sec66, stronger effect = lower value 1.01 | locus YBR229C, strain ROT2, stronger effect = lower value 0.996 | locus YBR231C, strain swc5, stronger effect = lower value 0.998 | locus YBR279W, strain paf1, stronger effect = lower value 1.01 | locus YCL011C, strain gbp2, stronger effect = lower value 1.01 | locus YCL016C, strain dcc1, stronger effect = lower value 1.01 | locus YCL029C, strain bik1, stronger effect = lower value 0.987 | locus YCL061C, strain MRC1, stronger effect = lower value 1.01 | locus YCL069W, strain vba3, stronger effect = lower value 1.01 | locus YCR088W, strain abp1, stronger effect = lower value 1 | locus YDL005C, strain med2, stronger effect = lower value 1 | locus YDL035C, strain GPR1, stronger effect = lower value 1.02 | locus YDL040C, strain nat1, stronger effect = lower value 0.99 | locus YDL074C, strain BRE1, stronger effect = lower value 1.08 | locus YDL101C, strain DUN1, stronger effect = lower value 1.01 | locus YDL134C, strain PPH21, stronger effect = lower value 1.01 | locus YDL185W, strain tfp1, stronger effect = lower value 0.99 | locus YDL192W, strain arf1, stronger effect = lower value 0.994 | locus YDR001C, strain nth1, stronger effect = lower value 1.01 | locus YDR069C, strain doa4, stronger effect = lower value 0.999 | locus YDR101C, strain arx1, stronger effect = lower value 0.986 | locus YDR137W, strain rgp1, stronger effect = lower value 1.02 | locus YDR150W, strain NUM1, stronger effect = lower value 1.01 | locus YDR159W, strain sac3, stronger effect = lower value 0.965 | locus YDR162C, strain NBP2, stronger effect = lower value 1.01 | locus YDR195W, strain ref2 0.964 | locus YDR297W, strain sur2, stronger effect = lower value 0.999 | locus YDR318W, strain mcm21, stronger effect = lower value 0.993 | locus YDR334W, strain swr1, stronger effect = lower value 1.01 | locus YDR335W, strain msn5, stronger effect = lower value 1.01 | locus YDR388W, stronger effect = lower value 0.985 | locus YDR392W, strain spt3, stronger effect = lower value 0.886 | locus YDR502C, strain sam2, stronger effect = lower value 1 | locus YEL003W, strain gim4, stronger effect = lower value 1.01 | locus YEL037C, strain rad23, stronger effect = lower value 1.01 | locus YEL061C, strain CIN8 (second series), stronger effect = lower value 1.01 | locus YEL061C, strain CIN8, stronger effect = lower value 1 | locus YER015W, strain faa2, stronger effect = lower value 1.02 | locus YER016W, strain bim1, stronger effect = lower value 1.01 | locus YER110C, stronger effect = lower value 0.983 | locus YER111C, strain swi4, stronger effect = lower value 1.02 | locus YER155C, strain BEM2 (second series), stronger effect = lower value 0.995 | locus YER155C, strain BEM2, stronger effect = lower value 0.998 | locus YER167W, strain BCK2, stronger effect = lower value 1.02 | locus YFR010W, strain ubp6, stronger effect = lower value 0.998 | locus YGL078C, strain dbp3, stronger effect = lower value 0.986 | locus YGL086W, strain mad1, stronger effect = lower value 0.987 | locus YGL167C, strain pmr1, stronger effect = lower value 0.995 | locus YGL173C, strain kem1, stronger effect = lower value 0.997 | locus YGL227W, strain vid30, stronger effect = lower value 1.01 | locus YGL240W, strain doc1, stronger effect = lower value 0.972 | locus YGL248W, strain PDE1, stronger effect = lower value 1.01 | locus YGL253W, strain hxk2, stronger effect = lower value 0.997 | locus YGR078C, strain PAC10, stronger effect = lower value 1.01 | locus YGR135W, strain pre9, stronger effect = lower value 1 | locus YGR229C, strain SMI1, stronger effect = lower value 1.03 | locus YGR252W, strain gcn5, stronger effect = lower value 0.98 | locus YHR013C, strain ard1, stronger effect = lower value 0.971 | locus YHR027C, strain rpn1, stronger effect = lower value 1 | locus YHR030C, strain SLT2, stronger effect = lower value 0.984 | locus YHR079C, strain IRE1 (second series), stronger effect = lower value 0.988 | locus YHR094C, strain hxt1, stronger effect = lower value 0.983 | locus YHR129C, strain ARP1, stronger effect = lower value 1.02 | locus YHR142W, strain chs7, stronger effect = lower value 1 | locus YHR200W, strain rpn10, stronger effect = lower value 0.98 | locus YIL066C, strain RNR3, stronger effect = lower value 1.03 | locus YIL073C, strain SPO22, stronger effect = lower value 0.995 | locus YIL125W, strain kgd1, stronger effect = lower value 0.997 | locus YIR030C, strain dcg1, stronger effect = lower value 0.992 | locus YJL092W, strain hpr5, stronger effect = lower value 1.01 | locus YJL095W, strain BCK1 (second series), stronger effect = lower value 1 | locus YJL095W, strain BCK1, stronger effect = lower value 1.03 | locus YJL115W, strain asf1, stronger effect = lower value 1.02 | locus YJL129C, strain trk1, stronger effect = lower value 1.01 | locus YJL134W, strain LCB3, stronger effect = lower value 1 | locus YJL154C, strain vps35, stronger effect = lower value 1.02 | locus YJL164C, strain tpk1, stronger effect = lower value 1.01 | locus YJL166W, strain qcr8, stronger effect = lower value 1 | locus YJL168C, strain set2, stronger effect = lower value 0.98 | locus YJL187C, strain SWE1 (second series), stronger effect = lower value 1.01 | locus YJL187C, strain SWE1, stronger effect = lower value 0.998
